Here are results for eight compounds from PubChem BioAssay (NCI).

What all share (test): NCI-60 one-dose screen, 48 h (100 = growth as untreated, 0 = no growth, -100 = all killed)
What all share (settings): 10 µM unless noted

Test [1] deals with NCI-H23 lung.
Test [2] deals with NCI-H226 lung.
Test [3] concerns NCI-H322M lung.
The subject of test [4] is HOP-62 NSCLC.
The test system of test [5] is NCI-H460 lung.
Test [6] has as its system HOP-92 NSCLC.
Test [7] has as its system NCI-H522 lung.
Test [8] has as its system A549/ATCC NSCLC.
The subject of test [9] is 786-0 renal.
Test [10] relates to COLO 205 colon.
Test [11] relates to DU-145 prostate.
Test [12] has as its system K-562 leukemia.
For test [13], the system named is MALME-3M melanoma.
The subject of test [14] is MDA-MB-231 breast.
Test [15] deals with RXF 393 renal.
Test [16] concerns SF-268 CNS.
For test [17], the system named is SF-295 CNS.
For test [18], the system named is SF-539 CNS.
For test [19], the system named is UACC-257 melanoma.
In test [20] the test system is M14 melanoma.

Each structure is given as a SMILES string. The panel holds about 83,000 compounds, 20% with a hit somewhere; the sample as a whole holds those more often.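 A percent growth of 40 corresponds to 60% growth inhibition; 0 means no net growth; -100 means all cells died. Active threshold: below 10.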 Unmarked numbers belong to inactive results. The source made the active and inactive calls.

For `CCn1cc(C2=C(c3cn(C)c4ncccc34)C(=O)NC2=O)c2cccnc21`, the growth in test [1] is 66.3%; in test [2], 57.5%; in test [3], 79.6%; in test [4], 73.1%; in [5], 44.5%; in test [6], 81.4%. Also, the growth in test [7] was 83.9%; in [8], 65%; in [9] it was 50.5%; in test [10], 49%; in test [11] it was 80.1%; in [12] it was 100%. For the same compound, the growth was 73.8% in test [13]; 61.2% in [14]; 76.9% in test [15]; 75.6% in [16]; 61.4% in [17]; 72% in test [18]. Moreover, the growth in [19] is 102%; in test [20], 81.8%.
In the case of `COc1ccc(OC)c(-c2cn3nc(-c4c[nH]c5ccc(Br)cc45)sc3n2)c1`, the growth in [1] was 25%; in test [2], 89.9%; in [3], 50.6%; in [4], 60.9%; in test [5], -32.4% (active); in test [6], 46.5%. Also, the growth in [7] was 8.67% (active); in [8], 14.5%; in test [9], 49.3%; in [10], 29.8%; in test [11], 29.3%; in test [12], 5.98% (active). Besides, the growth is 52.2% in test [13]; 9.49% (active) in [14]; 67.8% in [15]; 18.3% in test [16]; 54.1% in test [17]; -12.8% (active) in test [18]. Further, the growth in [19] is 84.9%; in test [20] it was 12.7%.
`CC1(C)CC[C@]2(C(=O)N3CCOCC3)CC[C@]3(C)C(=CC[C@@H]4[C@@]5(C)C/C(=C/c6ccncc6)C(=O)C(C)(C)[C@@H]5CC[C@]43C)[C@@H]2C1`: the growth in test [1] was 19.5%; in [2], -20.4% (active); in [3] it was 40.9%; in test [4], 19.8%; in test [5] it was -21.8% (active); in [6], -6.7% (active). Also, the growth is -1.2% (active) in test [7]; 15.2% in test [8]; 26.2% in [9]; -21.1% (active) in test [10]; 21.7% in test [11]; 6.99% (active) in test [12]. Moreover, the growth is -19.7% (active) in [13]; 33.9% in test [14]; -36.8% (active) in test [15]; 48.6% in test [16]; 25.4% in [17]; -7.46% (active) in test [18]. Moreover, the results for the growth in test [19] and in [20] were 14.8% and -8.66% (active), respectively.
On to `O=C(CSc1nc2ccc([N+](=O)[O-])cc2[nH]1)Nc1ccc(Br)cc1`, for which the growth in test [1] is 44.1%; in test [2], 47.9%; in test [3], 86.7%; in [4], 50.9%; in test [5], 47.7%; in [6], -8.92% (active). Moreover, the growth was 20.9% in test [7]; 44.5% in test [8]; 48.3% in test [9]; 41.2% in test [10]; 62.2% in test [11]; 26.9% in test [12]. The growth was 40.9% in [13]; 67.7% in test [14]; 85.5% in test [15]; 65.5% in test [16]; 56.5% in test [17]; 70.5% in test [18]. Besides, the growth is 37.7% in test [19] and 50.1% in test [20].
On to `N=C(N)c1ccc(-c2ccc(-c3ccc(Cl)cc3)o2)o1`, for which the growth is 29% in [1]; 82.7% in test [2]; 26.2% in test [3]; 52.4% in [4]; -72.3% (active) in test [5]; 39.5% in test [6]. Besides, the growth was -2.55% (active) in test [7]; -64.6% (active) in [8]; 1.68% (active) in test [9]; -78.6% (active) in [10]; -80.4% (active) in [11]; -60% (active) in [12]. For the same compound, the growth in [13] is 90.6%; in test [14], -60.2% (active); in [15] it was 40.4%; in test [16] it was 17.9%; in test [17], 27.4%; in test [18], 74.1%. Also, the growth in test [19] was 53.4%; in [20], 19.7%.
Regarding `CN(C)c1ccc(/C=C2/C=C(c3ccccc3)OC2=O)cc1`, the growth in [1] is 95.4%; in test [2], 105%; in test [3] it was 96.9%; in [4], 96.3%; in [5], 103%; in test [6], 98.2%. The growth is 55.7% in [7]; 96.4% in test [8]; 100% in [9]; 99.3% in test [10]; 101% in test [11]; 46.9% in [12]. Besides, the growth in test [13] was 96.2%; in [14] it was 109%; in test [15] it was 89.5%; in [16] it was 101%; in test [17], 79.4%; in [18], 102%. For the same compound, the growth was 89.2% in test [19] and 86.1% in test [20].
Regarding `CCOC(=O)c1n[nH]n2c1nc(=O)c1cnn(C)c12`, the growth in [1] was 96.5%; in [2] it was 98.1%; in test [3], 99.4%; in test [4], 103%; in [5], 103%; in test [6], 103%. Also, the growth in test [7] was 91%; in test [8], 86.7%; in test [9] it was 106%; in test [10] it was 111%; in test [11], 98.5%; in test [12], 93%. The growth in [13] was 101%; in test [14] it was 113%; in test [15], 109%; in [16], 96.1%; in [17], 108%; in test [18], 103%. Also, the growth in [19] is 86.4%; in test [20], 102%.
With `COc1ccc(C(c2cc(OC)c(OC)c(OC)c2)N2CCN(Cc3ccccc3)CC2)cc1` (stereo not given), the growth was 88.5% in test [1]; 85.4% in test [2]; 65.1% in [3]; 69.7% in test [4]; 74.4% in test [5]; 70.6% in test [6]. Also, the growth in [7] is 52.4%; in test [8], 78.4%; in [9], 82.6%; in [10], 61.8%; in test [11], 102%; in test [12], 26.4%. Besides, the growth in test [13] is 74.8%; in test [14], 71%; in test [15], 72.3%; in test [16], 86.4%; in [17], 68.7%; in test [18] it was 81.2%. In addition, the growth in [19] was 84.2%; in test [20] it was 52.8%.
